Measurements from PubChem BioAssay (EPA / NIEHS).
“And” between values parts separate entries of the source, which are not always exact repeats. Equal values may be shown once. Results filed as inconclusive are left out. The source made the active and inactive calls. Rule for the calls: active = hit-call score of the fitted dose curve at least 0.9, where 1 is the maximum; inconclusive = response in the unintended direction; inactive = score below 0.9.

biological target: Cellular tumor antigen p53 (Homo sapiens) (UniProt P04637); experiment: TOX21_p53_BLA_p4_ratio: Tox21 HCT-116 p53 Agonism Beta-lactamase Assay, Ratio, Phase 4 (AID 2283601)
Outline: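 HCT116 cells carrying an inducible beta-lactamase reporter were plated at 4000 cells/well, rested 5 h, then exposed to compounds in DMSO (217-fold dilution) for 16 h at 37C. CCF4-AM substrate was loaded 2 h at room temperature; 460/530 nm emission ratio scored gain-of-signal versus DMSO.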

Cellular tumor antigen p53 (Homo sapiens), sequence (P04637 whole entry, looked up): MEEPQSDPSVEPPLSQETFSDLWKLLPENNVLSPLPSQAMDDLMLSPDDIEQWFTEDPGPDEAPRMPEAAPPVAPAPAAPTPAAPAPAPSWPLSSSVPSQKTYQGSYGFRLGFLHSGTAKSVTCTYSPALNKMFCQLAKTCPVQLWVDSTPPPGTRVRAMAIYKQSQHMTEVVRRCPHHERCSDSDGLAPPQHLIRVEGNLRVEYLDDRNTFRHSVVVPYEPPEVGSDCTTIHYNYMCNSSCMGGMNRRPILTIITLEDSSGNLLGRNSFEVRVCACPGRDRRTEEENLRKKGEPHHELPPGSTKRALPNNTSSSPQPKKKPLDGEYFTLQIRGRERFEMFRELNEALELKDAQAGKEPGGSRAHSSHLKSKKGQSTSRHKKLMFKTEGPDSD

Structure (SMILES)	AC50	outcome
CC(C)C[C@H](NC(=O)[C@H](Cc1ccccc1)NC(=O)c1cnccn1)B(O)O	9.86 nM (active) and 13 nM (active)	–
C#CCC(Cc1cnc2nc(N)nc(N)c2n1)c1ccc(C(=O)N[C@@H](CCC(=O)O)C(=O)O)cc1 (stereo partly drawn)	0.575 µM (active)	–
NC(N)=NCc1cccc(I)c1	–	inactive
O=C(Oc1cccc2cccnc12)c1ccccc1	–	inactive
O=C(Nc1ccc(Cl)c(Cl)c1)C1CC1	–	inactive
Oc1ccc(N=Nc2ccccc2)cc1	87.8 µM (active)	–
COC(=O)C1=C(C)NC(C)=C(C(=O)OCCN2CCN(C(c3ccccc3)c3ccccc3)CC2)C1c1cccc([N+](=O)[O-])c1 (stereo not drawn)	–	inactive
Cc1c(N(C)CS(=O)(=O)O)c(=O)n(-c2ccccc2)n1C	–	inactive
N#C/C(=C1/SC[C@@H](c2ccc(Cl)cc2Cl)S1)n1ccnc1	–	inactive
C[C@]12C=CC(=O)C=C1[C@@H](F)C[C@@H]1[C@@H]2[C@@H](O)C[C@@]2(C)[C@H]1CC[C@]2(O)C(=O)CO	–	inactive
CCCCCCCCCCCCCC[N+](C)(C)Cc1ccccc1	43.7 µM (active)	–
CN[C@H]1CC[C@@H](c2ccc(Cl)c(Cl)c2)c2ccccc21	36.8 µM (active)	–
O=C1Nc2ccc(Cl)cc2[C@@](C#CC2CC2)(C(F)(F)F)O1	43.5 µM (active)	–
CC(=O)Oc1ccc2c(c1)CC[C@@H]1[C@@H]2CC[C@]2(C)[C@@H](O)CC[C@@H]12	–	inactive
CC(C)C[C@H](NC(=O)[C@H](CCc1ccccc1)NC(=O)CN1CCOCC1)C(=O)N[C@@H](Cc1ccccc1)C(=O)N[C@@H](CC(C)C)C(=O)[C@@]1(C)CO1	0.109 µM (active)	–
CCCCCCCCCCCCCCCCC(C(=O)O)C(O)(CC(=O)O)C(=O)O (stereo not drawn)	–	inactive
COc1cc([C@@H]2c3cc4c(cc3C(O[C@@H]3O[C@@H]5COC(c6cccs6)O[C@H]5[C@H](O)[C@H]3O)C3COC(=O)[C@@H]32)OCO4)cc(OC)c1O (stereo partly drawn)	0.841 µM (active)	–
Cc1cc(-n2c(=O)[nH]c(=O)n(C)c2=O)ccc1Oc1ccc(S(=O)(=O)C(F)(F)F)cc1	–	inactive
NC(=O)n1c(O)c(C(=O)c2cccs2)c2cc(Cl)ccc21	–	inactive
CCC(=C(CC)c1ccc(O)cc1)c1ccc(O)cc1	7.47 µM (active)	–

Structure (SMILES)	AC50	outcome
CCC(C)n1ncn(-c2ccc(N3CCN(c4ccc(OC[C@H]5CO[C@](Cn6cncn6)(c6ccc(Cl)cc6Cl)O5)cc4)CC3)cc2)c1=O (stereo partly drawn)	–	inactive
C#C[C@]1(O)CC[C@H]2[C@@H]3CCc4cc(OC5CCCC5)ccc4[C@H]3CC[C@@]21C	–	inactive
Cc1ccc(/C=N/n2c(-c3ccccc3)csc2=S)cc1	–	inactive
COC(=O)C1=C(C)NC(COC(N)=O)=C(C(=O)OC(C)C)C1c1cccc(Cl)c1Cl (stereo not drawn)	28.8 µM (active)	–
CC(C)(C)CC(C)(C)c1ccc(O)c(Cc2ccc(Cl)cc2Cl)c1	–	inactive
Cc1cc(Nc2ccccc2C(=O)O)ccc1Cl	23 µM (active)	–
COC(=O)C1=C(C)NC(C)=C(C(=O)OCC(C)=O)C1c1ccccc1[N+](=O)[O-] (stereo not drawn)	–	inactive
CCOC(=O)COc1ccc2c(=O)cc(-c3ccccc3)oc2c1	–	inactive
NCCCC[C@H](NC(=O)[C@@H]1CCCN1C(=O)[C@@H]1CSSC[C@H](N)C(=O)N[C@@H](Cc2ccc(O)cc2)C(=O)N[C@@H](Cc2ccccc2)C(=O)N[C@@H](CCC(N)=O)C(=O)N[C@@H](CC(N)=O)C(=O)N1)C(=O)NCC(N)=O	–	inactive
COc1cc(C)c(/C=C/C(C)=C/C=C/C(C)=C/C(=O)O)c(C)c1C	–	inactive
NC(=O)C(=O)NN=Cc1ccc([N+](=O)[O-])o1	41.8 µM (active)	–
C[C@@H](NCCCc1cccc(C(F)(F)F)c1)c1cccc2ccccc12	25.1 µM (active)	–
COCCOC(=O)C1=C(C)NC(C)=C(C(=O)OC/C=C/c2ccccc2)C1c1cccc([N+](=O)[O-])c1 (stereo not drawn)	–	inactive
COc1ccc(C(=O)CC(=O)c2ccc(C(C)(C)C)cc2)cc1	–	inactive
Cc1ccc2c(Cl)cc(Cl)c(O)c2n1	33.1 µM (active)	–
OC[C@]1(O)OC[C@@H](O)[C@H](O)[C@@H]1O	–	inactive
CCN(CC)CCNC(=O)c1c(C)[nH]c(/C=C2\C(=O)Nc3ccc(F)cc32)c1C	37.1 µM (active)	–
CC(C)=CCC1=C(O)c2ccccc2C(=O)C1=O	2.71 µM (active)	–
C=C1C(CCl)(CCl)C2(Cl)C(Cl)C(Cl)C1(Cl)C2(Cl)Cl (stereo not drawn)	86.6 µM (active) and 36.1 µM (active)	–

biological target: PGR (gene 5241) (UniProt P06401); experiment: TOX21_PR_BLA_Followup_Agonist_ratio: Tox21 HEK293 Progesterone Receptor (PR) Agonism Beta-lactamase Follow-Up Assay, Ratio (AID 2283933)
Outline: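 Read-out: ratio of cleaved (ch2) to uncleaved (ch1) beta-lactamase substrate fluorescence, gain-of-signal relative to DMSO baseline. Cells: PR-UAS-bla HEK293T, 2% charcoal-stripped FBS; compound exposure 16 hr, 37C; substrate 2 hr, RT.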

PGR (gene 5241), sequence (P06401 whole entry, looked up): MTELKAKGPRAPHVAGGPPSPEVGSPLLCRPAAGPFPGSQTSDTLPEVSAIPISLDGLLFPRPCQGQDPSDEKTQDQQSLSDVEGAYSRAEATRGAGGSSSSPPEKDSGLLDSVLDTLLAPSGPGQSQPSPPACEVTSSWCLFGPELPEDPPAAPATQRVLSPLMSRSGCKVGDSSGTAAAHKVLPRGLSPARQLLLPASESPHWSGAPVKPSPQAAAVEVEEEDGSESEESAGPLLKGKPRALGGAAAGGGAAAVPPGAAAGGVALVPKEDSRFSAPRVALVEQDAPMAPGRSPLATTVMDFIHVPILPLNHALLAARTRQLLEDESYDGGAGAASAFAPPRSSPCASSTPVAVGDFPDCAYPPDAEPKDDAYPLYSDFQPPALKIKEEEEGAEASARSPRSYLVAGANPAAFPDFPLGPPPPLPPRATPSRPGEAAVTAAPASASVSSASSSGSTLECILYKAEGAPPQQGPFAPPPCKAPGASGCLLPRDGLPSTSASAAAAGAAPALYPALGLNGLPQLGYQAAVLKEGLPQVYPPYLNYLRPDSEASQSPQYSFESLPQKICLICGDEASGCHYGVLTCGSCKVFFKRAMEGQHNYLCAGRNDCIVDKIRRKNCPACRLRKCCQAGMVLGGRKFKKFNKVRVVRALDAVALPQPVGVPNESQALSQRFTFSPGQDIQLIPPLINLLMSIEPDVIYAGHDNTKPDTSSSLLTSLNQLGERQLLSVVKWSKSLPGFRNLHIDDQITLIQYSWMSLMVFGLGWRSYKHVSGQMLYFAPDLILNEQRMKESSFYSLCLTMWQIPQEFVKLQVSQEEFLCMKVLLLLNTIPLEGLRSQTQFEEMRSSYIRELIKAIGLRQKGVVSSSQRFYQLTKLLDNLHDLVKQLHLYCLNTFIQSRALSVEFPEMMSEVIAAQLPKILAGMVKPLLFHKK

Structure (SMILES)	outcome	AC50
CC(C)C[C@H](NC(=O)[C@H](Cc1ccccc1)NC(=O)c1cnccn1)B(O)O	inactive	–
O=C(Nc1ccc(Cl)c(Cl)c1)C1CC1	inactive	–
Oc1ccc(N=Nc2ccccc2)cc1	inactive	–
COC(=O)C1=C(C)NC(C)=C(C(=O)OCCN2CCN(C(c3ccccc3)c3ccccc3)CC2)C1c1cccc([N+](=O)[O-])c1 (stereo not drawn)	inactive	–
CC(C)C[C@H](NC(=O)[C@H](CCc1ccccc1)NC(=O)CN1CCOCC1)C(=O)N[C@@H](Cc1ccccc1)C(=O)N[C@@H](CC(C)C)C(=O)[C@@]1(C)CO1	inactive	–
NC(=O)n1c(O)c(C(=O)c2cccs2)c2cc(Cl)ccc21	inactive	–
CCC(=C(CC)c1ccc(O)cc1)c1ccc(O)cc1	inactive	–
COC(=O)C1=C(C)NC(COC(N)=O)=C(C(=O)OC(C)C)C1c1cccc(Cl)c1Cl (stereo not drawn)	–	23 µM (active)
C=C1C(CCl)(CCl)C2(Cl)C(Cl)C(Cl)C1(Cl)C2(Cl)Cl (stereo not drawn)	inactive	–
